# Laboratory results reported in PubChem BioAssay AID720504 (National Center for Advancing Translational Sciences (NCATS), 2013).
# The campaign covered roughly 360,000 compounds. About 10,000 (2.8%) were called active. About 4% were inconclusive and are not listed. Shown is part of a subset that was picked to be rich in actives. Values without a mark were called inactive. Calls come from the whole dose curve; as a rule, active = well fitted inhibition curve with a large enough effect; inconclusive = small, poorly fitted or top-dose-only effect; inactive = flat fitted curve, though single readings scatter.
# Molecular target: Serine/threonine-protein kinase PLK1 (Homo sapiens) (UniProt P53350)
# Sequence (P53350 whole entry, looked up, the tested form may be a part): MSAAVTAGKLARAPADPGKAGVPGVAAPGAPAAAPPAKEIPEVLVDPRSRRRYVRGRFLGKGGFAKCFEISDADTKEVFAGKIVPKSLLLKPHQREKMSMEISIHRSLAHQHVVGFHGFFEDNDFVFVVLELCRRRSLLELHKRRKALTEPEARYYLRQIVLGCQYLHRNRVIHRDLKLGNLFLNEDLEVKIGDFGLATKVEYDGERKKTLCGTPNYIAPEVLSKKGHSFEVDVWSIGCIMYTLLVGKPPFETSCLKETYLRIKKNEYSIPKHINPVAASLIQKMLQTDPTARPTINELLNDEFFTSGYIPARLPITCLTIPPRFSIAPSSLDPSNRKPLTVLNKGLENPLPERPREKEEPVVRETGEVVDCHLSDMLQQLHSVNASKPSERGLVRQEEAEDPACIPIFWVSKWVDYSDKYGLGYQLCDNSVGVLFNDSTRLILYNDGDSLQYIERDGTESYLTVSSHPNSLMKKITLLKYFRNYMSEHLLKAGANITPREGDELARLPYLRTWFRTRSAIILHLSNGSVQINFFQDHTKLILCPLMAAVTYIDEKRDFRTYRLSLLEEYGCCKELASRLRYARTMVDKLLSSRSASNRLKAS
# Assay: qHTS for Inhibitors of PLK1-PDB (polo-like kinase 1 - polo-box domain): Primary Screen; note: nearly all actives have a fitted effect of over 65% in size; for max response, negative = inhibition: series mostly up to about 57 µM
# Settings: Plk1 PBD binding of FITC phosphopeptide, fluorescence polarization
# From the text: The polo-like kinase 1 (Plk1) is a member of a conserved subfamily of serine / threonine protein kinases that plays a pivotal roles in cell proliferation. It has a C-terminal non-catalytic region called the polo-box domain (PBD) that plays a crucial role in the subcellular localization of the Plk1. […] Furthermore, depletion of the overexpressed Plk1 by RNAi efficiently induces apoptotic cell death in cancer and reduces tumor growth in mouse xenograft models. Thus, targeting Plk1 is an appealing strategy for anti-cancer therapy. Therefore, this project aimed to screen the Molecular Libraries Small Molecule Repository (MLSMR) using a novel approach to find inhibitors that target the Plk1 PBD instead of the conventional N-terminal catalytic domain. This project employed a fluorescence polarization (FP) assay using a FITC-conjugated phospho-9-mer (p-9-mer) peptide and purified human Plk1 PBD protein. The identified small molecule inhibitors of Plk1 PBD can then further be developed into useful tools for biomedical and clinical research that complements or replaces current relevant disease therapy. NIH Chemical Genomics Center [NCGC] NIH Molecular Libraries Probe Centers Network [MLPCN] MLPCN Grant: MH100728 Assay Submitter (PI): Kyung Lee, NCI
# Four microliter of 25 nM FITC-p-9-mer + 60 nM Plk1 PBD in buffer solution (final concentrations 25 nM and 60 nM respectively) or 4 uL of 25 nM FITC-p-9-mer (final concentration 25 nM) in buffer will be dispensed into a 1,536 Greiner medium-binding black solid plate. Small molecules at final concentrations of 18 nM to 57 uM and positive control phospho-9-mer (sequence: Ac-PPLHSpTAI-NH2) at final concentrations 26 nM to 57 uM and phospho-13-mer (sequence: Ac-[…]pTAI-NH2) at final concentrations of 1 nM to 2.3 uM will be pin-transferred (23 nL) to the plate via a Kalypsys pin-tool robotics equipped with a 1,536-pin array. The reaction plate will be centrifuged for 1 min at 1000 rpm and incubated at room temperature for 10 min. The FITC fluorescence signals will be read using the PerkinElmer ViewLux plate reader at 480 / 20 nm excitation and 540 / 20 nm S and P polarization emission wavelengths. Reagent bottles will be kept submerged into 4 °C recirculating chiller bath and all liquid lines will be covered with aluminum foil to minimize degradation. Library plates will be screened starting from the lowest to the highest concentrations to minimize compound carryover. Vehicle only plates, with DMSO being pin-transferred instead of compound solutions, will be included regularly throughout the screen to record any systematic shifts in assay signal.
# % is set by controls: 0 for no effect and ±100 for the full control effect; potency is the fitted concentration of half-maximal effect.
SMILES,"max response, negative = inhibition [%]",Potency
Cc1ccc(NC(=O)C(=O)NCC2CCN(C(=O)c3cccc([N+](=O)[O-])c3)CC2)cc1,,29.9 µM (active)
COc1ccc(-n2c(C)cc(C(=O)COC(=O)c3cc(OC)c(OC)cc3NC(=O)c3cccs3)c2C)cc1,-3.08,
CCCCn1nnnc1C(c1cccc(OC)c1OC)N1CCN(C/C=C/c2ccccc2)CC1 (stereo not given),-4.93,
CC(=O)c1cccc(-c2cnc3c(NC=O)cc(-c4ccccc4Oc4ccccc4)cn23)c1,-5.21,
COc1c(C)cc(C(O)c2ncc(-c3cccc(C(F)(F)F)c3)[nH]2)cc1C (stereo not given),-6.75,
O=C1C=CC(=O)N1c1ccc(N2CCCCC2)cc1,,3.36 µM (active)
CC1(C)OC(=O)C2=C(C[C@@H](C3CCCCC3)O[C@@H]2c2ccc(Cl)cc2)O1,-3.8,
COc1ccc(C)cc1NC(=S)N1CCOCC1,-2.89,
COc1ccc(S(=O)(=O)N[C@@H]2C=C[C@@H](CC(=O)N3CCc4ccccc4C3)O[C@@H]2CO)cc1,-0.456,
O=C(O)CCCC(=O)N1N=C(c2ccco2)CC1c1ccco1 (stereo not given),-14,
CCc1nc2c(OCc3ccc(F)c(F)c3)cccn2c1N(C)C(=O)c1ccco1,1.07,
COc1ccc(CCCc2nnc(SCc3nc4ccccc4c(=O)[nH]3)n2C)cc1,,3.77 µM (active)
CCC(C(=O)NC(C)(C)C)n1c(-c2ccccc2)nc2ccccc21 (stereo not given),0.0436,
O=C(Nc1ccc(Cl)cc1)C1Cc2c(-c3ccc4c(c3)OCO4)ccnc2O1 (stereo not given),-2.05,
C[C@@H]1CC2=C(C(=O)OC(C)(C)O2)[C@@H](C2CC2)O1,-2.71,
C=CCNC(=S)N1CCc2[nH]c3ccccc3c2C1,-8.32,
O=C(c1cccs1)N1CCN(Cc2ccc3c(c2)OCO3)CC1,-0.579,
COc1ccccc1CNC(=O)c1cc(-c2cc(F)ccc2OC)n[nH]1,-1.03,
CCCCCNC(=O)C(c1ccc(OC)cc1)n1c(=O)c(-c2ccccc2)nc2ccccc21 (stereo not given),-10.5,
COc1ccc(C(=O)N2CCC(C(=O)Nc3ccc(C)cc3)CC2)cc1,,3.36 µM (active)
Cc1ccc(SCc2cc(=O)[nH]c(N3CCCCC3)n2)cc1,-8.91,
CNC(=O)Nc1cc(C(C)(C)C)no1,,10.6 µM (active)
COc1ccc(C(O)c2nc(-c3ccc(OC)nc3)cs2)cc1 (stereo not given),6.19,
c1ccc(-c2cc3c(NCC4COc5ccccc5O4)ncnc3s2)cc1 (stereo not given),-4.18,
COC(=O)CNC(=O)c1ccccc1[N+](=O)[O-],-2.66,
COc1cccc(OC)c1C(=O)NC(=S)Nc1ccc(N2CCOCC2)c(Cl)c1,-8.56,
CCOc1cc(/C=N/O)ccc1OCc1ccccc1F,5.59,
CN(Cc1ccccc1F)C(=O)C(Cc1ccccc1)NC(=O)c1ccccc1 (stereo not given),-7.43,

SMILES,"max response, negative = inhibition [%]",Potency
Cc1cn(C2OC[C@@H](O)[C@@H]2CO)c(=O)[nH]c1=O (stereo not given in full),-5.18,
CC(=O)Nc1ccc(S(=O)(=O)NCCc2ccccc2)cc1,0.463,
CC1(C(=O)NS(=O)(=O)c2ccc(C#N)cc2)CCN1C(=O)c1ccc(C2CCCCC2)cc1 (stereo not given),-18.9,
CCn1c(SCC(=O)NC2=NCCS2)nnc1C(C)NC(=O)c1ccccc1F (stereo not given),-16.2,
CCOC(=O)C1=CC[C@@H](c2ccccc2)N(S(=O)(=O)c2ccc(C)cc2)[C@H]1c1cccc(OC)c1,-10.4,
O=C(Nc1ccc(N2CCOCC2)cc1)c1ccc2c(c1)OCO2,,26.7 µM (active)
CN(Cc1nc2ccccc2s1)C(=O)c1ccc(F)cc1,-6.86,
CCCCCNC(=O)C1C(=O)Nc2ccccc2C(=O)N1C(C)(C)C (stereo not given),-13.8,
COc1cc(/C=C2\SC(=O)NC2=O)ccc1OCc1ccc(Cl)nc1,-13.4,
Cc1nn(C(C)C(=O)NCCC2=CCCCC2)c(=O)c2nn(-c3ccccc3)c(C)c12 (stereo not given),-7.54,
COc1ccc(OCc2ccc(-c3nc4ccccc4c(=O)n3N)o2)cc1,2.15,
N#Cc1ccc(C(C(=O)NCc2ccccc2)n2c(=O)c(-c3ccco3)nc3ccccc32)cc1 (stereo not given),-22.3,
CNc1cncc(-c2cccc(C(=O)N3CCOCC3)c2)n1,-3.85,
CSc1ncnc2c1ncn2CCCNCc1cccs1,-6.17,
COc1ccc(NC(=O)/C(C#N)=C\c2cc(OC)c(OCc3ccc(C(=O)O)cc3)cc2Br)cc1,,10.6 µM (active)
COc1ccc(NC(=O)C(c2ccncc2)n2c(=O)c(-c3cc4ccccc4[nH]3)nc3ccccc32)cc1 (stereo not given),12.4,
O=[N+]([O-])c1c(NCCO)cc(Sc2nc3ccccc3s2)c2nonc12,,1.68 µM (active)
Cc1cc(C(=O)N/N=C/c2ccc(O)c([N+](=O)[O-])c2)c(C)n1-c1ccc(F)cc1,-24.1,
CS(=O)(=O)C1=NN2C(=N)/C(=C\c3ccc(OCCOc4ccccc4)cc3)C(=O)N=C2S1,,26.7 µM (active)
O=C(NCC(F)(F)F)c1ccc(S(=O)(=O)NCCc2ccc3c(c2)OCCO3)cc1,-0.767,
Cc1ccccc1-c1nc(NC(C)C)nc2cc(-c3ccccc3)sc12,-6.2,
COc1ccc(COC[C@H](CC(C)C)N2CCN(C(=O)c3cccc(C(F)(F)F)c3)CCC2=O)cc1,-20.7,
CCc1ccc2c(c1)NC(=O)C2(C)Cc1ccc(OC(F)(F)F)cc1 (stereo not given),-1.5,
COc1cccc(C(O)c2ncc(-c3ccc4ccccc4c3)[nH]2)c1 (stereo not given),5.51,
CCC(=O)N1Cc2cc(C(=O)NCc3cccc(F)c3)nc(-c3cccc(C4=CCCC4)c3)c2[C@H]1CCO,-10.3,
CCCn1c(SCC(N)=O)nnc1C(C)C,-6.68,
Cc1nc(C(=O)N2CCCC(C(=O)c3ccc(Cl)cc3)C2)cs1 (stereo not given),,26.7 µM (active)
